The record followed here is the supplement of paper PMC6411743.

Compound in the assay: Nc1nc2c(ncn2[C@@H]2O[C@H](COP(=O)(O)OP(=O)(O)OP(=O)(O)O)[C@@H](O)[C@H]2O)c(=O)[nH]1 [guanosine triphosphate]
The experiment in a line: NP40-soluble protein abundance relative to vehicle (solubility fold change) (ratio); higher = more soluble protein in presence of GTP. The procedure, abridged:
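Jurkat crude lysate (Dounce-homogenised) was treated with eight concentrations from 0.1 to 10 mM for 10 min at room temperature, then 3 min at 37 °C. It was solubilised with 0.8% NP40 and benzonase (60 min, 4 °C) and ultracentrifuged, and the supernatant was TMT-labelled for LC-MS/MS. Intensities were vsn-normalised, and the value is the fold change against the NP40-processed vehicle per replicate, from three independent experiments.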

± gives the standard deviation of the averaged measurements. Targets with the largest changes are over-represented here; the source holds about 5,400 in all.

Sequence of UniProt P37198 (P37198 whole entry): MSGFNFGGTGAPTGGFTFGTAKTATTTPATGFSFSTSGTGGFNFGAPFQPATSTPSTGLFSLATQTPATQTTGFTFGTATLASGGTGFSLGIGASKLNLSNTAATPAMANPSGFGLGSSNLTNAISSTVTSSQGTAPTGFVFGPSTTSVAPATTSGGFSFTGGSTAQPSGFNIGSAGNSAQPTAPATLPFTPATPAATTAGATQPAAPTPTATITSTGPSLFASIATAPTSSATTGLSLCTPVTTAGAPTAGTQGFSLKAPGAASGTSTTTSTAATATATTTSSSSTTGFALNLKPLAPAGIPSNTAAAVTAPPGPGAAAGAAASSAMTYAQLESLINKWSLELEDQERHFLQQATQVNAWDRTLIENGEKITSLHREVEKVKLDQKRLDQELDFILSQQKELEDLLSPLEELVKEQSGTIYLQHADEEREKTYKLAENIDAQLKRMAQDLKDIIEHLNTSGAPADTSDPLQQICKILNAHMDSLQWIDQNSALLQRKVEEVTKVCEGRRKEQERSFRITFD
Sequence of UniProt P50395 (P50395 whole entry, one chain of several): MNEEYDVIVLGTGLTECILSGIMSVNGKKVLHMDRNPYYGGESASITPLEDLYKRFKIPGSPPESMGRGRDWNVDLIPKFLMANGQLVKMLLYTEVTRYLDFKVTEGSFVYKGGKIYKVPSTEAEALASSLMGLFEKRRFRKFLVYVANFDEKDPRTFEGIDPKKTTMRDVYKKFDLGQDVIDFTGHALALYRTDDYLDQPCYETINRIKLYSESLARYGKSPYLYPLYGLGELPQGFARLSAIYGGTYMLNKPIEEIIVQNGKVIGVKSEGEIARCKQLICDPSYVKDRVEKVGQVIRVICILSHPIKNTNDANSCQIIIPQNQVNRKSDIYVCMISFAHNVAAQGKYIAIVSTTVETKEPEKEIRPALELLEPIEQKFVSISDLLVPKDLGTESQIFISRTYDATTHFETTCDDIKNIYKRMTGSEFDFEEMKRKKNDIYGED
Sequence of UniProt P22087 (P22087 whole entry, one chain of several): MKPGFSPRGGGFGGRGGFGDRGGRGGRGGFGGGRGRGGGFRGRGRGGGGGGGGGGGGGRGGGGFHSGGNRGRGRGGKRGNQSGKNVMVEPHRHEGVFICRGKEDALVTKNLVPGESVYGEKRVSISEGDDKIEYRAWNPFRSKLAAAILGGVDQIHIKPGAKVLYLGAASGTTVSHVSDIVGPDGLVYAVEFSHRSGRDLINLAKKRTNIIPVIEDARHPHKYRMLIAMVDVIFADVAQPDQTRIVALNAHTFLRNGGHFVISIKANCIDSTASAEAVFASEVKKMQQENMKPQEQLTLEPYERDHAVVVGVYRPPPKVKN
Sequence of UniProt P08758 (P08758 whole entry): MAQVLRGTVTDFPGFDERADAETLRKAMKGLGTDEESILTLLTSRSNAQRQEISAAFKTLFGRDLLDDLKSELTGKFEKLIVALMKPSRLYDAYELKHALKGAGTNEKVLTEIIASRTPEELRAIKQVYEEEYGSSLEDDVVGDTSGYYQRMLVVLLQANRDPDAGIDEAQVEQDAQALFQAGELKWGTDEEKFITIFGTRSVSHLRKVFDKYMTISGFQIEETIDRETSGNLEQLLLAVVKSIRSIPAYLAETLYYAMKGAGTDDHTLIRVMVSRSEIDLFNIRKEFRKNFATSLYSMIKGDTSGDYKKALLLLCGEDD
Sequence of UniProt O43615 (O43615 whole entry): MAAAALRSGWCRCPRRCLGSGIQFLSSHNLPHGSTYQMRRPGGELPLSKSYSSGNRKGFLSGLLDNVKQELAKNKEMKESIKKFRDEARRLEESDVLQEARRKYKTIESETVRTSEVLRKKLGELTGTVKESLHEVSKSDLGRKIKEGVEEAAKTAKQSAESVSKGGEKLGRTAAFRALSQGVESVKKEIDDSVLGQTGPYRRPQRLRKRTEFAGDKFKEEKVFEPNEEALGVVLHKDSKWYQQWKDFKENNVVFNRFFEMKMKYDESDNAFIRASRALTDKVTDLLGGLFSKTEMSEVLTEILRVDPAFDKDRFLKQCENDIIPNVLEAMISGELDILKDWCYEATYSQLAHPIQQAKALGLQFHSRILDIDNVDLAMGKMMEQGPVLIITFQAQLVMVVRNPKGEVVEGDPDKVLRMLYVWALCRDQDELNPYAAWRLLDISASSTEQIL
Sequence of UniProt O95644 (O95644 whole entry): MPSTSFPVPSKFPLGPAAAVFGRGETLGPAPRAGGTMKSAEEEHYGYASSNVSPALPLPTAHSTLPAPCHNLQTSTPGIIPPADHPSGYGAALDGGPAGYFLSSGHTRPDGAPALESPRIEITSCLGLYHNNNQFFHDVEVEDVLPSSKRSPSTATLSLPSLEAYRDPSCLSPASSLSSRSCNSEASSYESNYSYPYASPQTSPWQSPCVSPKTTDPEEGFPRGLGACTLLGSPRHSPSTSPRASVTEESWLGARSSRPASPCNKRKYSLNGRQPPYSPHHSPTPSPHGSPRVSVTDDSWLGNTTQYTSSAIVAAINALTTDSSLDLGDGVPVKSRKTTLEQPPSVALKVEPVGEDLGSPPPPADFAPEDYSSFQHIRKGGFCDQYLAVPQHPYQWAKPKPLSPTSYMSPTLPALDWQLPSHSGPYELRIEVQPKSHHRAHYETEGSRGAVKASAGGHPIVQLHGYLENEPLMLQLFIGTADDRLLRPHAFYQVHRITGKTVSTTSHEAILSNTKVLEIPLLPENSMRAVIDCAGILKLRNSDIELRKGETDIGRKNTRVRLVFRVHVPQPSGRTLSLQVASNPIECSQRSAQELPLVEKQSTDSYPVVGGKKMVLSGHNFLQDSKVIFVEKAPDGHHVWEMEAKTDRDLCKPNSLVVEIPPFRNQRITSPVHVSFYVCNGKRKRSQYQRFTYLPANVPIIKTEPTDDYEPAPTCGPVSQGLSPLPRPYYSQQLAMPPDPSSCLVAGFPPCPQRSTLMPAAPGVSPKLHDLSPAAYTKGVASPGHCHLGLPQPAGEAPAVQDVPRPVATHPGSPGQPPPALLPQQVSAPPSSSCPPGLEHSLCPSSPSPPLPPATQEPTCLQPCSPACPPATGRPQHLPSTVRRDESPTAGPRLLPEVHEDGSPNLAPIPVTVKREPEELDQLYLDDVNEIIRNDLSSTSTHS
Sequence of UniProt O15042 (O15042 whole entry, one chain of several): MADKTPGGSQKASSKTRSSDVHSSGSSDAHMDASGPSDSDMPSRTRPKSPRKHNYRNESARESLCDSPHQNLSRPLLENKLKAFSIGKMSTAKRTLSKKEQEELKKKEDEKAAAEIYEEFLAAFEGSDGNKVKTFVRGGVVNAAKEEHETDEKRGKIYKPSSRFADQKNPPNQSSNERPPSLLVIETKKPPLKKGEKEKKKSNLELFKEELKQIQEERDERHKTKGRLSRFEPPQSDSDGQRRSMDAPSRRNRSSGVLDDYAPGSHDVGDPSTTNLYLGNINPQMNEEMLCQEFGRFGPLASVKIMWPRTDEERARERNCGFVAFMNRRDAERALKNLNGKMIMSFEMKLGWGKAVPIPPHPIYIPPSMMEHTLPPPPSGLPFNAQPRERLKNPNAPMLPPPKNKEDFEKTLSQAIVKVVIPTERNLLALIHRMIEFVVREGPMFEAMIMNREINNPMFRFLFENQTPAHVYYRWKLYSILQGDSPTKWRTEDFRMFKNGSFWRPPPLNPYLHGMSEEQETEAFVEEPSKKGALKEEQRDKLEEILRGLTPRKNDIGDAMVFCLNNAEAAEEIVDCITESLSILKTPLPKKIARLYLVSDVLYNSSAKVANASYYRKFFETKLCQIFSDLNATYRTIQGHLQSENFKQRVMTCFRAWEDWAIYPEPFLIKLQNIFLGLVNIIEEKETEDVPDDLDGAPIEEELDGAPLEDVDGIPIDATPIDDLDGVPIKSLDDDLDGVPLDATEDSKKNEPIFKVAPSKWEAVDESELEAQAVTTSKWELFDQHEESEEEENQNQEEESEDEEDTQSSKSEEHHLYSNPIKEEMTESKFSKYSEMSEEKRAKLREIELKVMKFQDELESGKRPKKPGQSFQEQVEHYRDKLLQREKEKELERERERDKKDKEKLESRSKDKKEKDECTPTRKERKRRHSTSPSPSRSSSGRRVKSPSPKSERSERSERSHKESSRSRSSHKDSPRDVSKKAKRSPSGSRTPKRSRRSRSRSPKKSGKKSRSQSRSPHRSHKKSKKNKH
Sequence of UniProt Q13227 (Q13227 whole entry, one chain of several): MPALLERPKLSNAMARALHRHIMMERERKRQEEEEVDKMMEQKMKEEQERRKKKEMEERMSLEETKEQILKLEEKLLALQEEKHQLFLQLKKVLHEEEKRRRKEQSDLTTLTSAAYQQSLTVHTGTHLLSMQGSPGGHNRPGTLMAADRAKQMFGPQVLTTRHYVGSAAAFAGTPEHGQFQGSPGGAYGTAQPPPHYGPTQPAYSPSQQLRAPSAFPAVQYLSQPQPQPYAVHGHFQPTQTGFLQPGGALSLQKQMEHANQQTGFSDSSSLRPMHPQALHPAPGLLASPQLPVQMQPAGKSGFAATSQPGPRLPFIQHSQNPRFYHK
Sequence of UniProt O60216 (O60216 whole entry): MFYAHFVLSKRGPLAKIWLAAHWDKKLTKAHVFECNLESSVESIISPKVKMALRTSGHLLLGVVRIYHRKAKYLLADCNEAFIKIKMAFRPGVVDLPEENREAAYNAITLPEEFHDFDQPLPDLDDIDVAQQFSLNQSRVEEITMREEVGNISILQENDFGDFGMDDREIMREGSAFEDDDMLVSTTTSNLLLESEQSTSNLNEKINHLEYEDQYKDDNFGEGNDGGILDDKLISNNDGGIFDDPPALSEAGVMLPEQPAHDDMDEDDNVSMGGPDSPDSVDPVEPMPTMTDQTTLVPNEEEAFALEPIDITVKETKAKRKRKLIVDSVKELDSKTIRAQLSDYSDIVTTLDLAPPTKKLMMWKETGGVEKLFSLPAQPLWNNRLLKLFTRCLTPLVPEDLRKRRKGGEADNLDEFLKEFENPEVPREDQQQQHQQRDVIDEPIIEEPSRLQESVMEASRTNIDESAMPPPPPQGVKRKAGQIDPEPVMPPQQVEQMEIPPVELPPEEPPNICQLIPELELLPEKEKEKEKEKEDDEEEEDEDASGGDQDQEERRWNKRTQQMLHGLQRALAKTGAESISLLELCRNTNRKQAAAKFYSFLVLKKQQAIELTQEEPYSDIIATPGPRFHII

Consider UniProt P50395|Q5SX86, for which the NP40-soluble protein abundance (concentration: 0.1mM) was 0.966 ± 0.022; the NP40-soluble protein abundance (concentration: 0.5mM) was determined as 0.999 ± 0.023; the NP40-soluble protein abundance (concentration: 1mM) came out at 0.916 ± 0.02; the NP40-soluble protein abundance (concentration: 2mM) was 0.899 ± 0.0095; the NP40-soluble protein abundance (concentration: 4mM) stood at 0.882 ± 0.012; the NP40-soluble protein abundance (concentration: 6mM) came out at 0.89 ± 0.017. For the same target, the NP40-soluble protein abundance reads like this: (concentration: 8mM) 0.859 ± 0.04; (concentration: 10mM) 0.829 ± 0.057.

As to ESD (UniProt P10768), the NP40-soluble protein abundance reads like this: (concentration: 0.1mM) 0.959 ± 0.015; (concentration: 0.5mM) 0.958 ± 0.032; (concentration: 1mM) 0.924 ± 0.032; (concentration: 2mM) 0.876 ± 0.025; (concentration: 4mM) 0.882 ± 0.034; (concentration: 6mM) 0.897 ± 0.04. The NP40-soluble protein abundance came to 0.875 ± 0.044 (concentration: 8mM) and 0.839 ± 0.059 (concentration: 10mM).

In the case of “UniProt O95758-2|O95758-6|O95758|O95758-1|O95758-4|O95758-5|O95758-7”, the NP40-soluble protein abundance turned out to be 1.02 ± 0.074 (concentration: 0.1mM); 0.974 ± 0.052 (concentration: 0.5mM); 1.02 ± 0.064 (concentration: 1mM); 1.05 ± 0.11 (concentration: 2mM); 0.994 ± 0.088 (concentration: 4mM); 0.972 ± 0.05 (concentration: 6mM). Further, the NP40-soluble protein abundance (concentration: 8mM) is 0.959 ± 0.058 and the NP40-soluble protein abundance (concentration: 10mM) is 0.951 ± 0.038.

Consider M0R2U2|P22087 (UniProt P22087), for which the NP40-soluble protein abundance by setting is: (concentration: 0.1mM) 1.02 ± 0.054; (concentration: 0.5mM) 1.03 ± 0.032; (concentration: 1mM) 1.08 ± 0.068; (concentration: 2mM) 1.21 ± 0.056; (concentration: 4mM) 1.52 ± 0.068; (concentration: 6mM) 1.77 ± 0.082. The NP40-soluble protein abundance by setting is: (concentration: 8mM) 2.13 ± 0.11; (concentration: 10mM) 2.47 ± 0.083.

In the case of “UniProt O95644|O95644-10|O95644-11|O95644-2|O95644-3|O95644-4|O95644-5|O95644-6|O95644-8”, the NP40-soluble protein abundance (concentration: 0.1mM) was 1.01 ± 0.2; the NP40-soluble protein abundance (concentration: 0.5mM) came to 1.07 ± 0.094; the NP40-soluble protein abundance (concentration: 1mM) came out at 1.25 ± 0.18; the NP40-soluble protein abundance (concentration: 2mM) was 1.37 ± 0.17; the NP40-soluble protein abundance (concentration: 4mM) amounted to 1.31 ± 0.29; the NP40-soluble protein abundance (concentration: 6mM) was found to be 1.34 ± 0.19. Moreover, the NP40-soluble protein abundance by setting is: (concentration: 8mM) 1.17 ± 0.053; (concentration: 10mM) 1.34 ± 0.3.

Turning to TIMM44 (UniProt O43615), the NP40-soluble protein abundance reads like this: (concentration: 0.1mM) 0.992 ± 0.035; (concentration: 0.5mM) 0.989 ± 0.041; (concentration: 1mM) 0.993 ± 0.057; (concentration: 2mM) 0.946 ± 0.058; (concentration: 4mM) 0.954 ± 0.09; (concentration: 6mM) 0.914 ± 0.082. Further, the NP40-soluble protein abundance is 0.946 ± 0.058 (concentration: 8mM) and 0.93 ± 0.064 (concentration: 10mM).

Turning to “H7BYN4|Q02241|Q02241-2|Q02241-3 (UniProt Q02241)”, the NP40-soluble protein abundance stood at 1.1 ± 0.048 (concentration: 0.1mM); 1.03 ± 0.036 (concentration: 0.5mM); 1.0707 ± 0.00082 (concentration: 1mM); 1.09 ± 0.021 (concentration: 2mM); 1.114 ± 0.0076 (concentration: 4mM); 1.13 ± 0.046 (concentration: 6mM). Also, the NP40-soluble protein abundance by setting is: (concentration: 8mM) 1.12 ± 0.084; (concentration: 10mM) 1.09 ± 0.041.

Take RAD21 (UniProt O60216): the NP40-soluble protein abundance amounted to 0.975 ± 0.037 (concentration: 0.1mM); 0.991 ± 0.03 (concentration: 0.5mM); 1.06 ± 0.023 (concentration: 1mM); 1.07 ± 0.044 (concentration: 2mM); 1.09 ± 0.028 (concentration: 4mM); 1.07 ± 0.038 (concentration: 6mM). In addition, the NP40-soluble protein abundance came out at 1.11 ± 0.062 (concentration: 8mM) and 1.12 ± 0.092 (concentration: 10mM).

On to UniProt O15042|O15042-2|E7ET15, for which the NP40-soluble protein abundance (concentration: 0.1mM) turned out to be 1 ± 0.011; the NP40-soluble protein abundance (concentration: 0.5mM) worked out at 1.08 ± 0.013; the NP40-soluble protein abundance (concentration: 1mM) came to 1.15 ± 0.05; the NP40-soluble protein abundance (concentration: 2mM) is 1.18 ± 0.094; the NP40-soluble protein abundance (concentration: 4mM) was 1.24 ± 0.13; the NP40-soluble protein abundance (concentration: 6mM) is 1.32 ± 0.14. In addition, the NP40-soluble protein abundance turned out to be 1.4 ± 0.22 (concentration: 8mM) and 1.37 ± 0.23 (concentration: 10mM).

For “I3L3Y9|I3L4X7|Q13227|Q13227-2 (UniProt Q13227)”, the NP40-soluble protein abundance reads like this: (concentration: 0.1mM) 0.978 ± 0.059; (concentration: 0.5mM) 0.878 ± 0.0093; (concentration: 1mM) 1.01 ± 0.13; (concentration: 2mM) 1.01 ± 0.072; (concentration: 4mM) 1.02 ± 0.11; (concentration: 6mM) 1.06 ± 0.11. In addition, the NP40-soluble protein abundance (concentration: 8mM) came out at 1.03 ± 0.13 and the NP40-soluble protein abundance (concentration: 10mM) came to 1.08 ± 0.14.

Take UniProt O75400|O75400-2|O75400-3: the NP40-soluble protein abundance came out at 1.02 ± 0.05 (concentration: 0.1mM); 1.11 ± 0.036 (concentration: 0.5mM); 1.23 ± 0.083 (concentration: 1mM); 1.25 ± 0.076 (concentration: 2mM); 1.37 ± 0.21 (concentration: 4mM); 1.52 ± 0.24 (concentration: 6mM). The NP40-soluble protein abundance runs as follows: (concentration: 8mM) 1.81 ± 0.37; (concentration: 10mM) 1.89 ± 0.41.

Turning to ANXA5 (UniProt P08758), the NP40-soluble protein abundance (concentration: 0.1mM) is 0.882 ± 0.07; the NP40-soluble protein abundance (concentration: 0.5mM) turned out to be 0.908 ± 0.054; the NP40-soluble protein abundance (concentration: 1mM) was found to be 0.878 ± 0.077; the NP40-soluble protein abundance (concentration: 2mM) is 0.854 ± 0.076; the NP40-soluble protein abundance (concentration: 4mM) stood at 0.819 ± 0.073; the NP40-soluble protein abundance (concentration: 6mM) is 0.843 ± 0.089. Further, the NP40-soluble protein abundance (concentration: 8mM) came to 0.794 ± 0.081 and the NP40-soluble protein abundance (concentration: 10mM) worked out at 0.809 ± 0.085.

Turning to M0R2S1|P62987 (UniProt P62987), the NP40-soluble protein abundance (concentration: 0.1mM) turned out to be 0.88 ± 0.084; the NP40-soluble protein abundance (concentration: 0.5mM) came out at 0.895 ± 0.11; the NP40-soluble protein abundance (concentration: 1mM) is 1.01 ± 0.17; the NP40-soluble protein abundance (concentration: 2mM) came to 0.915 ± 0.11; the NP40-soluble protein abundance (concentration: 4mM) is 0.89 ± 0.089; the NP40-soluble protein abundance (concentration: 6mM) worked out at 0.886 ± 0.068. For the same target, the NP40-soluble protein abundance is, setting by setting: (concentration: 8mM) 0.867 ± 0.12; (concentration: 10mM) 0.941 ± 0.11.

NUP62 (UniProt P37198): the NP40-soluble protein abundance turned out to be 0.8692 ± 0.0052 (concentration: 0.1mM); 0.889 ± 0.025 (concentration: 0.5mM); 1.01 ± 0.021 (concentration: 1mM); 0.955 ± 0.038 (concentration: 2mM); 0.988 ± 0.064 (concentration: 4mM); 1.06 ± 0.053 (concentration: 6mM). For the same target, the NP40-soluble protein abundance runs as follows: (concentration: 8mM) 1.08 ± 0.052; (concentration: 10mM) 1.19 ± 0.047.
